In the library only some 7.4% were active in any assay of this set; here they are far more common.
Rab9 promoter act: activates the Rab9 promoter; Huh7 Rab9 promoter-luciferase reporter, luminescence, 24 h; Potency, µM (highest dose often 9.22 µM), for inactives: at the top dose activation, negative = inhibition, usual class: activators; 2.8% of 320,000 active; note: % of control where 0% means no effect; nearly all actives have a fitted effect of over 60% in size
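Huh7 cells stably carrying a Rab9 promoter-luciferase reporter, 1500 cells per well in OP-MEM I with 10% FBS, treated with compound 24 hours at 37C. Luciferase activity read by luminescence after 10 minutes with Amplite reagent.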
ELG1 genotoxic: inducers of genotoxicity in HEK293T ELG1-luciferase cells; HEK293T ELG1-luciferase reporter, luminescence, 16 h; Potency, µM (highest dose often 46 µM), without a hit: at the highest dose activity change, positive = activation, hits mostly activators; 1.3% of 330,000 active; AID 504466; note: % of control where 0% means no effect; nearly all actives have a fitted effect of over 60% in size
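Screening used a luciferase reporter fused to human ELG1 in HEK293T cells. Luminescence was read on a CCD plate imager after 16 hr exposure and 30 min ONE-Glo incubation.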
SMN2 splice up: increases expression of the SMN2 splice variant. 2.8% of 210,000 active. HEK293 SMN2-luciferase splicing reporter, luminescence, 30-36 h. Potency, µM (titrated, usually from 46.1 µM), for the others: at the highest dose activity change, positive = activation, hits mostly activators; note: % of control where 0% means no effect; nearly all actives have a fitted effect of over 55% in size
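qHTS luciferase splicing reporter: luminescence rises when SMN2 exon 7 is included in transfected HEK293 cells. Compound exposure lasted 30-36 h at 37C, with 4.5 mM final sodium butyrate as control, followed by a ONE-Glo read.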
NPC1 promoter act: NPC1 promoter activation | Huh7 NPC1 promoter luciferase reporter, 24 h | Potency, µM (top dose mostly 9.22 µM), for the others: at the highest dose activation, hits mostly activators | 2.4% of 320,000 active | AID 485313; note: % of control where 0% means no effect; nearly all actives have a fitted effect of over 60% in size
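Cells: Huh7 expressing luciferase under the NPC1 promoter, 1500/well. Seeded 2 h, compound added, incubated 24 h at 37 °C. Luciferase reagent, 10 min ambient, then luminescence.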
p53 reactivation: mutant p53 re-activation in reporter cells; H1299 p53-A138V BP100-luciferase reporter, luminescence, 24 h; 0.063% of 320,000 active; Potency, µM (series often up to 92.2 µM), for the others: at the highest dose activity change, positive = activation, hits mostly activators; AID 504706; note: % of control where 0% means no effect; nearly all actives have a fitted effect of over 45% in size
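H1299 (p53-null), stable ts p53-A138V + BP100-Luc; 1000 cells/well, Opti-MEM/10% FBS; cpd 4 pt, 1:5; 24 h, 37 deg C, 5% CO2; detection reagent 10 min RT; luminescence.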
FLuc modulator: counter-screen for miR-21 project: firefly luciferase inhibitors or activators. P08659. purified FLuc, Km substrates, luminescence inhibition. Potency, µM (doses to about 57.5 µM), inactives show at the top dose activity change, negative = inhibition, usual class: inhibitors. 6.9% of 360,000 active;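 note: plate controls were vehicle for no effect and reference inhibitor for full effect; nearly all actives have a fitted effect of over 55% in size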
Target sequence (P08659 whole entry, looked up): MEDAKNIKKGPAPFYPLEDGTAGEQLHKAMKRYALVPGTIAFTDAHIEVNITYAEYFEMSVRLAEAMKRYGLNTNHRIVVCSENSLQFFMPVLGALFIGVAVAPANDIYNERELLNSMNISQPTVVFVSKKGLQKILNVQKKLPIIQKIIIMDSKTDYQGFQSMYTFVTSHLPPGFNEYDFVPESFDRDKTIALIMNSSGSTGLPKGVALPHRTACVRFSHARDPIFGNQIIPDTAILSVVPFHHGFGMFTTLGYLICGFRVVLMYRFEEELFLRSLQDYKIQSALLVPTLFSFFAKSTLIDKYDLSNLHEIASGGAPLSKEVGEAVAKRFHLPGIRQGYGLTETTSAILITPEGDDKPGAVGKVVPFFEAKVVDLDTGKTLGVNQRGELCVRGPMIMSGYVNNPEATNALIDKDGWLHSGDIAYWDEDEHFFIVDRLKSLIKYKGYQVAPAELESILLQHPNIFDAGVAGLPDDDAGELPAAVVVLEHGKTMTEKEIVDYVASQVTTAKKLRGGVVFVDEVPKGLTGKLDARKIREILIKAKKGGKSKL
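Purified P. pyralis luciferase, 10 nM final, with Km-level 10 uM D-luciferin and 10 uM ATP in 50 mM Tris acetate pH 7.5, 10 mM Mg acetate, 0.01% Tween-20, 0.05% BSA; 6-point qHTS titration about 60 µM downward; luminescence read.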
Active calls of the source: *; ? = inconclusive; . = no result given; [ ] = dose if it differs, or a comment. Calls come from the whole dose curve; as a rule, active = well fitted curve in the direction sought with a large enough effect; inconclusive = small, poorly fitted or top-dose-only effect, or another doubt; inactive = no such curve, though single readings can be large; an effect the other way counts as inactive or inconclusive. Potency is the fitted concentration of half-maximal effect.

SMILES | Rab9 promoter act | ELG1 genotoxic | SMN2 splice up | NPC1 promoter act | p53 reactivation | FLuc modulator
COc1cccc(C(=O)COc2ccc(NC(=O)c3ccccc3)cc2)c1 | -1.2% | -1.4% | . | 1.4% | . | 3.38µM*
CCOc1ccc(CNC(=O)c2ccc(-c3nc(CSc4ccc(C)cc4)c(C)o3)cc2)cc1 | . | . | . | . | . | -0.9%
CNc1nc(-c2ccc(Cl)cc2)cs1 | 2.82µM* | ? | 19.9% | 2.82µM* | 11.0% | 6.75µM*
Cc1cccc(Nc2nnc(SCC(=O)Nc3ccccc3[N+](=O)[O-])s2)c1 | 11.9% | -4.6% | 2.5% | 3.3% | ? | 7.57µM*
O=C(Nc1ccc2oc(-c3cc(Br)ccc3Cl)nc2c1)c1ccc2ccccc2c1 | . | . | -6.5% | . | . | -7.5%
Cc1ccn2c(c1)nc(=O)c1cc(S(=O)(=O)N3CCOCC3)ccc12 | 0.0% | -0.5%[9.26 µM] | . | -4.5% | 4.1% | 1.2%
Cn1cccc1C(=O)OCC(=O)Nc1sccc1C#N | . | 20.6µM* | . | . | 9.8% | .
CCOC(=O)C1CCN(C(=O)c2cc(COc3ccc(F)cc3F)on2)CC1 | 2.82µM* | 20.6µM* | . | 2.82µM* | ? | 13.5µM*
COc1ccc(Cn2c(SCc3ccc(C(=O)NC4CCCCC4)cc3)nc3ccncc32)cc1 | . | . | -12.4% | . | . | ?
Nc1c(C(=O)N2CCCC2)sc2nc3c(cc12)CCCCCC3 | 3.98µM* | 13.9% | 14.1µM* | 3.16µM* | 7.4% | ?
COc1ccc(NC(=O)C(=O)NCC(c2cccnc2)N2CCc3ccccc3C2)cc1 (stereo not given) | . | . | . | . | . | 0.379µM*
Cc1ccc(/C=C2\SC(=O)N(CCC(=O)N3CCN(C)CC3)C2=O)cc1 | 24.1% | ? | . | ? | ? | 13.5µM*
CCOC(=O)c1c(S(=O)(=O)NCc2ccco2)c(C)n(C)c1C | -0.2% | -0.1% | . | 1.3% | -2.5% | 3.2%
S=C(NCc1ccco1)N1CCN(Cc2ccco2)CC1 | -2.5% | -0.8% | -2.2% | -0.8% | 5.6% | -0.9%
O=C(c1ccccc1-c1nc(-c2ccc(Cl)cc2)no1)N1CCCC1 | 3.16µM* | ? | -15.5% | ? | 15.3% | 19µM*
CNc1nc(N)c(C(=O)Nc2cc(C)on2)s1 | ? | 13.0% | 14.1µM* | ? | 2.0% | ?
COc1ccc(-c2nc(NC(=O)CSc3nnc(C)s3)ns2)cc1 | 12.8% | -21.4% | ? | 19.3% | ? | ?
C/C(=N\Nc1ccc(C)c(Cl)c1)c1ccncc1 | 15.5% | 7.5% | . | -2.2% | 19.7% | ?
COc1cccc(NC(=O)CSc2nnc(NC(=O)NC3CCCCC3)s2)c1 | . | . | . | . | . | 1.51µM*
CCCCCCCOc1ccc(-c2ccc(C#N)cn2)cc1 | -3.5% | -1.7% | -16.0% | -4.2% | -3.3% | 3.3%
Cc1[nH]c2ccccc2c1/C=N/NC(N)=S | -1.1% | 3.6% | . | 2.1% | -3.0% | ?
O=C(Cc1cccc([N+](=O)[O-])c1)NCc1nc2cccnc2n1Cc1ccc(F)cc1 | . | . | . | . | . | -7.0%
c1ccc(-c2ccc3c(c2)NCCN3)cc1 | -1.2%[1.84 µM] | 10.5% | . | ? | 15.3% | 13.5µM*
COc1ccc(C(=O)NCc2ccc(-c3nc4ccccc4s3)cc2)cc1OC | ? | 16.4µM* | -20.8% | 15.5% | ? | 1.35µM*
COc1ccc(OC)c(/C=C/C(=O)NC2=NCCS2)c1 | 26.7% | -1.7% | 0.9% | ? | 2.4% | -12.9%
SMILES | Rab9 promoter act | ELG1 genotoxic | SMN2 splice up | NPC1 promoter act | p53 reactivation | FLuc modulator
CCOC(=O)/C(C#N)=C/c1ccc(-c2ccc(C)cc2)o1 | . | . | 10.2% | . | . | 3.79µM*
CCOC(=O)c1cnn2c(C)cc(-c3ccc(F)cc3)nc12 | 3.55µM* | ? | 11.2µM* | 2.82µM* | ? | 12µM*
COc1ccc(OCC(=O)Nc2nc3ccccc3[nH]2)cc1 | ? | 20.6µM* | 17.9% | ? | ? | 4.78µM*
COc1cc2c(cc1NC(=O)C(C)Oc1ccc(Cl)cc1Cl)oc1ccccc12 (stereo not given) | . | . | -12.2% | . | . | 2.0%
CCN1CCN(c2csc3ccc(Br)cc3c2=O)CC1 | . | . | . | . | . | 13.5µM*
CN(C)S(=O)(=O)Oc1ccsc1C(=O)Nc1cccc(Cl)c1 | -8.3% | -4.6% | -20.6% | -0.8% | 5.8% | -3.9%
Cc1ccc(Nc2ccc(-n3ccnc3)nn2)cc1C | -4.6% | 3.4% | -1.8% | -2.6% | -3.3% | 16.9µM*
COc1ccc(/C=C/C(=O)c2ccc(C(=O)/C=C/c3ccc(OC)c(OC)c3)cc2)cc1OC | -4.5% | 3.1% | . | -5.8% | -13.1% | 2.5%
COc1ccc(CCC(=O)Nc2sccc2C#N)cc1 | 2µM* | 6.51µM* | 15.8µM* | 3.98µM* | 1.5% | 16.9µM*
O=C(Nc1ccc(Oc2cccc3ccccc23)cc1)c1ccco1 | 12.8% | ? | -54.3% | 3.6% | -2.3% | 23.9µM*
O=C(O)c1cnn(-c2nc(-c3ccc(Cl)c(Cl)c3)cs2)c1C(F)(F)F | 15.0% | ? | . | 21.1% | -10.8% | ?
Cc1cccc2nc(CSc3nc4ccccc4o3)cn12 | 19.8% | 12.8% | -1.6% | 0.8% | ? | 15.1µM*
O=C(NCc1ccccc1)c1cnc2sc(N3CCCC3)nn2c1=O | . | . | . | . | . | -3.3%
Clc1ccc(-c2nc3c4cnn(-c5ccccc5Br)c4ncn3n2)c(Cl)c1 | . | . | -2.4% | . | . | -17.4%
O=C1c2ccccc2C(=O)N1Cc1nc(-c2ccccn2)no1 | . | . | -12.9% | . | . | -14.8%
Cc1c(C(=O)NCc2ccco2)sc2nc(-c3ccccc3)cn12 | ? | ? | 11.1% | ? | ? | 16.9µM*
COc1ccc(/C=N/OCc2ccc(Br)cc2)c(OC)c1 | -2.3%[1.84 µM] | 2.9% | . | -0.7% | 4.8% | ?
O=C(Cc1ccc(-c2ccccc2)cc1)NCCS(=O)(=O)N1CCN(c2cccc(Cl)c2)CC1 | . | . | . | . | . | 2.3%
Nc1c(C(=O)c2ccccc2)oc2ccccc12 | 24.2% | ? | -10.7% | ? | ? | ?
CC(=O)Nc1ccc2oc(-c3ccccc3Br)nc2c1 | 0.447µM* | 1.84µM* | 11.2µM* | 0.891µM* | 33.7% | 2.39µM*
O=C(Nc1ccc(Cl)cc1)Nc1cccc2nsnc12 | ? | ? | . | ? | ? | 4.78µM*
COc1ccc(OC)c(CNC(=O)CN2N=C(c3ccc(Cl)cc3)CCC2=O)c1 | . | . | . | . | . | -0.2%
CC(=O)NCC(=O)N[C@H](CCC(=O)O)C(=O)O | . | . | -11.9% | . | . | .
CN1C(=O)CC(c2ccco2)Sc2ccccc21 (stereo not given) | -22.1% | ? | ? | -0.8% | -14.1% | -0.6%

Source: PubChem
